Screening results (PubChem BioAssay)
Hits are enriched below; roughly 19% of the tested compounds scored in any of these assays.
IL1B secr inh – qHTS for Inhibitors of Inflammasome Signaling: IL-1-beta AlphaLISA Primary Screen; THP-1 LPS/ATP IL-1B secretion, AlphaLISA, 16 h; hits give low values; activity change, % at 57.5 µM; hit rate 4.7% among 360,000; AID 743279, 2014; in the data active = activity change below about -50%; inconclusive = mostly about -30% to -49%
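Secreted IL-1B measured by AlphaLISA bead assay after 16 h compound exposure of THP-1 cells; compounds (final up to 57.5 uM) added 1 h before LPS (250 ng/mL) and ATP (1.25 mM) stimulation; lower signal means less secretion.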
DT40 TDP1 no CPT – qHTS for Inhibitors of human tyrosyl-DNA phosphodiesterase 1 (TDP1): qHTS in cells in absence of CPT; Potency, µM (top dose mostly 46.2 µM), usual class: inhibitors; DT40 Tdp1-/- hTDP1 cells, no CPT, ATP luminescence, 48 h; AID 686978, 2013; hit rate 15% among 420,000; note: nearly all actives have a fitted effect of over 55% in size
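DT40 Tdp1-/-;hTDP1 cells, no CPT (DMSO vehicle only), 400 cells/well; compounds pin-transferred; ≥48 hr, 37 °C; CellTiter-Glo 30 min RT dark, luminescence read.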
TGFb inhibitor – qHTS for Inhibitors of TGF-b | HepG2 CAGA-GFP TGF-b/SMAD3 reporter, GFP fluorescence, 18 h; TGF-beta stimulated, 500 pg/mL final | Potency, µM (series often up to 46.1 µM), most hits filed as inhibitors | hit rate 1.2% among 410,000; note: nearly all actives have a fitted effect of over 65% in size
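Read-out: total well GFP (ex488/em500-530) summed from mean per-cell fluorescence. Cells: HEPG2 CAGA-GFP, 1% FBS DMEM, 18 h at 37 degrees C with 500 pg/mL final TGF-beta. Unstimulated wells served as the full-inhibition control; stimulated DMSO wells = 0%.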
ASM inhibitor – Inhibitors of Secretory Acid Sphingomyelinase (S-ASM): qHTS; Sphingomyelin phosphodiesterase (Homo sapiens), P17405; placental ASM, HMU-PC fluorogenic substrate, 60 min; Potency, µM (series often up to 57.5 µM), most hits filed as inhibitors; hit rate 0.006% among 340,000
Target sequence (P17405 47-631 limits assumed): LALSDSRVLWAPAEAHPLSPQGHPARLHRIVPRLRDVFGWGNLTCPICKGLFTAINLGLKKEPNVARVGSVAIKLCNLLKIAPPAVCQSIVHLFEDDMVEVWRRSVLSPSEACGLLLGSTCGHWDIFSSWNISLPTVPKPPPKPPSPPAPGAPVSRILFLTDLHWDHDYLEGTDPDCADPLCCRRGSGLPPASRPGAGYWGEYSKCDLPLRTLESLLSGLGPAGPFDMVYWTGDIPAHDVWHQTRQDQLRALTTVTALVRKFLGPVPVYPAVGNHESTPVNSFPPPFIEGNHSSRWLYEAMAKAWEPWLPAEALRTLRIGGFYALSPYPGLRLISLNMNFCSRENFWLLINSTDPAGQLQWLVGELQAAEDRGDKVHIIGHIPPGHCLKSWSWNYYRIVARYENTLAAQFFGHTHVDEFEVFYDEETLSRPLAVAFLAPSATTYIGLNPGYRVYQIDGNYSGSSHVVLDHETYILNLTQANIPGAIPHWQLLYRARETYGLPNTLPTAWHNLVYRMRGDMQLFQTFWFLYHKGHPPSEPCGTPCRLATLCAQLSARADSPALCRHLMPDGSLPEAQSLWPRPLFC
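HMU-PC0 cleavage (9 uM final) by human placental ASM, 60 min at 37 °C following 10 min compound exposure at RT; stopped at pH 10, fluorescence Ex 386/Em 447 nm.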
HepG2 viability – qHTS for Inhibitors of TGF-b: Cytotox Counterscreen | HepG2 CAGA-GFP viability, ATP luminescence, 18 h | AID 588856, 2011 | Potency, µM (doses to about 46.1 µM), hits mostly cytotoxic | hit rate 0.76% among 410,000
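HepG2 CAGA-GFP cells (1000/well, DMEM with 1% FBS) received compound, then TGF-beta at 500 pg/mL final, and were incubated 18 hours at 37 degrees C. Viability was read by CellTiter-Glo luminescence. Media-only wells were set as complete cell-killing and DMSO as no toxicity.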
TDP1 cell CPT – qHTS for Inhibitors of human tyrosyl-DNA phosphodiesterase 1 (TDP1): qHTS in cells in presence of CPT; chicken DT40 Tdp1-/-;hTDP1 cells + 20 nM CPT, ATP luminescence, 48 h; Potency, µM (doses to about 46.2 µM), usual class: inhibitors; hit rate 12% among 420,000; note: nearly all actives have a fitted effect of over 55% in size
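Chicken DT40 Tdp1-/- cells complemented with human TDP1, 400 cells/well, exposed to compounds plus 20 nM camptothecin for at least 48 h at 37 C; viability read as ATP content by CellTiter-Glo luminescence.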
Numbers stand for hits; 0 = inactive; ? = inconclusive; - = no result given. Unless noted, calls come from the whole dose curve; as a rule, active = well fitted curve in the direction sought with a large enough effect; inconclusive = small, poorly fitted or top-dose-only effect, or another doubt; inactive = no such curve, though single readings can be large; an effect the other way counts as inactive or inconclusive.

SMILES	IL1B secr inh	DT40 TDP1 no CPT	TGFb inhibitor	ASM inhibitor	HepG2 viability	TDP1 cell CPT
CC(=O)N1c2c(cc(Br)cc2S(=O)(=O)NCc2ccc(C)cc2)CC1C (configuration not stated)	0	0	0	0	0	0
Cc1ccc(C)c(NC(=O)COC(=O)c2c(C)nn(-c3ccccc3)c2C)c1	0	0	0	0	0	?
Clc1cccc(Cl)c1CON/C=N/c1ncnc2sccc12	0	16µM	0	0	0	23µM
CC(=O)Nc1cccc(NC(=S)Nc2cccc(Cl)c2Cl)c1	0	0	0	0	0	0
COc1ccc(OCc2cc(C(=O)NCCc3ccccc3)no2)c(Cl)c1	0	10µM	0	0	0	7.3µM
CCOC(=O)c1sc2c(c1C)c(=O)n(CCO)c(=O)n2Cc1ccccc1	0	16µM	0	0	0	15µM
CSc1cccc(NC(=O)C2C3C=CC4(O3)C2C(=O)N(CCN2CCOCC2)C4C(=O)NC2CCCCC2)c1 (configuration not stated)	0	0	0	0	0	0
COc1ccc2c(c1)c(CC(=O)NCc1cc([N+](=O)[O-])ccc1O)c(C)n2C(=O)c1ccc(Cl)cc1	0	?	?	0	0	0
CCOC(=O)c1c(NC(=O)/C=C/C(=O)O)sc(C)c1-c1ccc(C(C)(C)C)cc1	-106	21µM	?	0	13µM	13µM
O=C(COc1ccc2oc3c(c2c1)CCCC3)Nc1ccc(Br)cc1	-	?	0	-	0	14.6µM
ClC(Cl)(c1nnnn1-c1ccccc1)c1nnnn1-c1ccccc1	-120	2.6µM	?	0	11µM	1.3µM
CC(C)(C)c1ccccc1NC(=S)NCc1ccccc1	0	18µM	0	0	0	?
COc1ccccc1NC(=O)CSc1nc2c(oc3ccccc32)c(=O)n1-c1ccc(C)cc1	-	8.2µM	0	-	0	18µM
O=c1cc(CSc2nnc(-c3cccs3)n2Cc2ccccc2)nc2sc3ccccc3n12	-51.1	3.66µM	0	0	0	5.8µM
COc1ccccc1-c1cc(C(=O)Nc2cc(C)nn2-c2ccccc2)no1	0	26µM	0	0	0	18µM
COCc1ccc(C(=O)NCC2(N3CCCCC3)CCCCC2)cc1	0	23µM	0	0	0	?
COc1ccc2[nH]cc(C(=O)CN3CC(C)CC(C)C3)c2c1 (configuration not stated)	0	0	0	0	0	0
Cc1ccc(S(=O)(=O)N2CCOCC2)cc1NC(=O)COC(=O)/C=C/c1ccco1	0	?	0	0	0	0
COc1ccc(CNS(=O)(=O)CCNC(=O)c2cccc(OC)c2)cc1	0	0	0	0	0	0
CCN(CC)c1ccc(/C=N/NC(=O)c2cnccn2)cc1	0	1.64µM	0	0	0	1.3µM
COc1cc2c(cc1OC)C(COc1ccc3c(C)cc(=O)oc3c1)N(C(=O)Cc1ccccc1)CC2 (configuration not stated)	-	?	0	-	0	?
O=C(NCC1(c2ccccc2)CCCC1)c1ccc(Br)cc1	0	?	0	0	0	?
NC(=O)CSc1nc2c(c(=O)n1-c1ccccc1)C1(CCCCC1)Cc1ccccc1-2	-53	?	0	0	0	?
CC(=O)Nc1ccc(C(=O)OCC(=O)N(c2ccccc2)C2CCCCC2)cc1	0	23.1µM	0	0	0	?
